This is part of a sample that, as a whole, favours compounds with a hit. Of some 83,000 tested, about 20% had one in any assay.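 48-hour exposure, single concentration, 96-well plates; percent growth endpoint where 0 means no net growth. Active: below 10.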 Activity calls are given as the source filed them.
Assays:
Assay in all cases: NCI-60 one-dose screen, 48 h (100 = growth as untreated, 0 = no growth, -100 = all killed)
Details in all cases: 10 µM unless noted
SK-MEL-2 melanoma = tested on: SK-MEL-2 melanoma
EKVX NSCLC = tested on: EKVX NSCLC
SN12C renal = tested on: SN12C renal
UO-31 renal = tested on: UO-31 renal
TK-10 renal = tested on: TK-10 renal
ACHN renal = tested on: ACHN renal
CAKI-1 renal = tested on: CAKI-1 renal
A498 renal = tested on: A498 renal
CCRF-CEM leukemia = tested on: CCRF-CEM leukemia
MOLT-4 leukemia = tested on: MOLT-4 leukemia

Measured: growth

CN(C)CC(=O)Nc1nc(-c2cccc(NS(=O)(=O)c3cccc4c(N(C)C)cccc34)c2)cs1
inactive: SK-MEL-2 melanoma 94.1% | EKVX NSCLC 68.9% | SN12C renal 75.3% | UO-31 renal 70.4% | TK-10 renal 107% | ACHN renal 88.2% | CAKI-1 renal 78.8% | A498 renal 101% | CCRF-CEM leukemia 83.7% | MOLT-4 leukemia 80.4%

C#CCN(C)CCCOc1ccc(NCc2ccc(C(=O)NO)cc2)cc1Cl
active: UO-31 renal -13.7% | TK-10 renal -3.24% | ACHN renal 9.03% | CAKI-1 renal 8.63% | A498 renal -14.9%
inactive: SK-MEL-2 melanoma 15% | EKVX NSCLC 35.5% | SN12C renal 37.8% | CCRF-CEM leukemia 13.7% | MOLT-4 leukemia 17.3%

O=C1Nc2ccccc2/C1=C/c1ccc(OCC(=O)c2ccccc2)cc1
inactive: SK-MEL-2 melanoma 113% | EKVX NSCLC 100% | SN12C renal 93.9% | UO-31 renal 69.5% | TK-10 renal 125% | ACHN renal 96.6% | CAKI-1 renal 86.9% | A498 renal 104% | CCRF-CEM leukemia 98.1% | MOLT-4 leukemia 97.8%

COc1ccc(CC(C)=C(c2ccc(OCCN3CCCC3)cc2)c2ccc(OCCN3CCCC3)cc2)cc1
active: SK-MEL-2 melanoma -91.8% | EKVX NSCLC -90.8% | SN12C renal -82.9% | UO-31 renal -94.9% | TK-10 renal -94.4% | ACHN renal -96% | CAKI-1 renal -89.1% | A498 renal -87.5% | CCRF-CEM leukemia -40.8% | MOLT-4 leukemia -60.3%

COC(=O)c1cccc(NC2=CC(=O)C(C)=C(C)C2=O)c1
inactive: SK-MEL-2 melanoma 101% | EKVX NSCLC 100% | SN12C renal 93.3% | UO-31 renal 94.5% | TK-10 renal 133% | ACHN renal 100% | CAKI-1 renal 86.5% | A498 renal 78.7% | CCRF-CEM leukemia 52.8% | MOLT-4 leukemia 40%

COc1ccc(C2C(C#N)=C(/N=C/c3ccc(Cl)cc3)Oc3c2sc2c(C)cccc32)cc1 (stereo not given)
inactive: EKVX NSCLC 42.5% | SN12C renal 42.4% | UO-31 renal 37.1% | TK-10 renal 76.9% | ACHN renal 49.1% | CAKI-1 renal 39% | CCRF-CEM leukemia 18.7% | MOLT-4 leukemia 17%
active: SK-MEL-2 melanoma -12.9% | A498 renal -11.5%

COc1ccc2c(c1)c(-c1nc(N)nnc1-c1c[nH]c3ccccc13)cn2C
active: A498 renal 4.9%
inactive: SK-MEL-2 melanoma 52.6% | EKVX NSCLC 43.9% | SN12C renal 53.6% | UO-31 renal 50.9% | TK-10 renal 92.8% | ACHN renal 44.7% | CAKI-1 renal 31.1% | CCRF-CEM leukemia 28.7% | MOLT-4 leukemia 25.5%

CCOC(=O)Nc1ccc2c(ccn2C(=O)c2cccc(F)c2)c1
inactive: SK-MEL-2 melanoma 32% | EKVX NSCLC 44.1% | SN12C renal 48.7% | UO-31 renal 49.9% | TK-10 renal 59.9% | ACHN renal 53.4% | CAKI-1 renal 45.1% | CCRF-CEM leukemia 16.7% | MOLT-4 leukemia 30.2%
active: A498 renal -6.19%

COc1ccc2[nH]cc(-c3nn4cc(-c5ccncc5)nc4s3)c2c1
inactive: SK-MEL-2 melanoma 101% | EKVX NSCLC 55.4% | SN12C renal 83.5% | UO-31 renal 23.3% | TK-10 renal 109% | ACHN renal 57.5% | CAKI-1 renal 56.9% | A498 renal 68.9% | CCRF-CEM leukemia 37.9% | MOLT-4 leukemia 50.4%

Cn1ncc2ncc(-c3ccc4ncc(C#N)c(N5CCc6cc(F)c(Cl)cc65)c4c3)cc21
active: UO-31 renal 3.14% | A498 renal 2.55%
inactive: SK-MEL-2 melanoma 47.6% | EKVX NSCLC 11.3% | SN12C renal 30.3% | TK-10 renal 63.2% | ACHN renal 17% | CAKI-1 renal 13.6% | CCRF-CEM leukemia 28.4% | MOLT-4 leukemia 12.6%

COc1ccc(-c2cc(-c3ccc(N4CCOCC4)cc3)n3c(n2)nc2ccccc23)cc1OC
inactive: SK-MEL-2 melanoma 97.8% | EKVX NSCLC 88.3% | SN12C renal 78.6% | UO-31 renal 39.2% | TK-10 renal 98.8% | ACHN renal 93.6% | CAKI-1 renal 50.6% | A498 renal 63% | CCRF-CEM leukemia 63.7% | MOLT-4 leukemia 51.4%

CNCCN(C)c1ccc(Nc2cc(NC3CC3)n3ncc(C#N)c3n2)cc1NC(C)=O
active: SK-MEL-2 melanoma -20.4% | EKVX NSCLC 7.67% | UO-31 renal 6.68% | TK-10 renal -29.9% | CAKI-1 renal -36.6% | A498 renal -36.5% | MOLT-4 leukemia 8.27%
inactive: SN12C renal 22.4% | ACHN renal 15.1% | CCRF-CEM leukemia 13.2%

Cc1ccc(C(=O)CSc2nnc(-c3ccc(-c4ccc(Cl)cc4)nc3C)o2)cc1
inactive: SK-MEL-2 melanoma 112% | EKVX NSCLC 68.6% | SN12C renal 99.7% | UO-31 renal 93.9% | TK-10 renal 191% | ACHN renal 95.4% | CAKI-1 renal 95.8% | A498 renal 98.2% | CCRF-CEM leukemia 108% | MOLT-4 leukemia 103%
